Data from the supplement of paper PMC3334620.
In all, about 33,000 sequences were measured (“E-score (-0.5 to 0.5)”: median about -0.012, highest 2% from about 0.27 on). Only a selection was taken, and the highest values are over-represented in it overall.

target: T1, Vhr1 (UniProt P40522); experiment: PBM E-score (8-mer binding enrichment) (E-score (-0.5 to 0.5)); higher = stronger / more preferred TF binding; settings: protein concentration: 200 nM; construct: GST-full length
T1 sequence: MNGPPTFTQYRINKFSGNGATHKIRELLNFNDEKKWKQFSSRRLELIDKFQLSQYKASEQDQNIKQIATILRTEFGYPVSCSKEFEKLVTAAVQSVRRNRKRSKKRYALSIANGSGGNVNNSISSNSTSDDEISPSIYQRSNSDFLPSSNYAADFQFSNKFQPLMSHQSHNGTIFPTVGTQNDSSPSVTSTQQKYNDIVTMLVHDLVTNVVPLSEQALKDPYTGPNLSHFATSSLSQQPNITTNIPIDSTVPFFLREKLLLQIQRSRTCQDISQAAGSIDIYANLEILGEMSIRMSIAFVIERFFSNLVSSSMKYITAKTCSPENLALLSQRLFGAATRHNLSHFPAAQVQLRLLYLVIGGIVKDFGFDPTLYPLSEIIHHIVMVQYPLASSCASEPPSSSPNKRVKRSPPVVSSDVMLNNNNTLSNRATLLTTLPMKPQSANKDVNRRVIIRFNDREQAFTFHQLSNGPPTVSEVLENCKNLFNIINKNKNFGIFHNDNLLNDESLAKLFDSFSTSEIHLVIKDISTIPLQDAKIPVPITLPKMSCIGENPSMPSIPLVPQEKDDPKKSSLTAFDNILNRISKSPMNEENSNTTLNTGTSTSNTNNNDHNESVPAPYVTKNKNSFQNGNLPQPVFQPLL
Experimental: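 Universal 'all 10-mer' protein binding microarrays (Agilent AMADID 015681) probed with GST-tagged S. cerevisiae TFs (full-length or DBD) made by in vitro transcription/translation (PURExpress), about 100-200 nM. Bound TF was detected with fluorescent anti-GST. Each ungapped 8-mer (which stands for itself and its reverse complement) is scored by the PBM enrichment score (E-score), a modified Wilcoxon-Mann-Whitney statistic from -0.5 to +0.5, computed with the Universal PBM Analysis Suite. Scale: above 0.35 generally sequence-specific binding.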

Sequence	PBM E-score
ATGCTTTG	0.0636
GATATACA	0.113
CTCTGGAC	0.0126
GGCAGTCA	0.345
GCCACCCC	-0.0413
ATTAGTCA	0.381
GCAGTGGC	0.0117
ATTCACTG	-0.0337
CTATCGGA	-0.237
GCGCGCGA	0.185
ATAATACA	0.277
ACACTCCC	0.0331
CATGACTA	0.458
ACCACAAC	0.258
CGGGGTCC	-0.227
GACTACTA	0.328
CTCAGTCC	-0.0479
AACCCACA	0.168
CCTTTGCC	-0.17
ACATGAGC	0.0844
AGGAGGGG	0.284
CAAATCAG	-0.0128

Sequence	PBM E-score
ATGAATCC	0.0842
CAGAATGA	0.0955
GTGTGAGA	0.0943
CCACACAG	0.165
GGCAGTAA	0.125
ACCCTATG	0.136
AGAACACT	0.108
ACTATGAG	0.181
CCAGGCAA	-0.034
ACATCATC	0.166
ATGTGTGA	0.29
CCTGATTC	0.367
ACTAGAGT	0.0036
AACCAACT	0.0869
ACTCATTC	0.367
AGTCACTG	0.384
CTCCTCTA	-0.189
ATTCAGTG	0.0826
GGTGACGA	0.113
CAGAGTCA	0.344
AATGATTA	0.304
ACTTCTTG	-0.106

Sequence	PBM E-score
GACGAGAC	-0.0155
AATTTAGT	0.256
AAGCTTTA	-0.237
CGGAGTGC	0.139
GTGTGTGA	0.298
CAGAGTTC	-0.0458
CAGATTAG	-0.0795
ACCTGGAC	0.0512
ACTGCCCC	-0.0425
TCTGCCAA	-0.205
AGATGACT	0.435
GAGTCAAA	0.312
CGTCCTAA	0.0547
AGGAGGGA	-0.101
AGAATCAG	0.283
ATGACTTG	0.268
GTTTGAAA	-0.0935
TACTACTA	0.208
AAATCAGC	0.121
GACAGCAA	-0.0406
AGGTTGAA	-0.127
GATCATGC	0.0952

Sequence	PBM E-score
ACACATAC	0.29
ATTCACCG	0.159
CAAGTAAG	-0.123
CCATAGGC	-0.172
GCAGCTAA	-0.106
AGCAATAA	-0.0386
CGTTAGTC	0.132
CATGATCC	0.213
GACCCAAA	0.0473
CACCCTCA	0.0412
AATCAATC	0.186
ACCGAGTG	0.13
ATCAGACC	0.0881
CTAGAGGC	-0.341
CTGGTTCC	0.0593
AGCCCGAC	0.0296
CACCCGCC	0.329
CGACTCAA	0.386
AACTACAC	0.0739
ATATACTA	0.257
GACTCCGC	0.38
CAACATGC	0.15
